Measurements reported in PubChem BioAssay (EPA / NIEHS).
Active and inactive are the calls of the source. How the source made its calls: active means hit-call score of the fitted dose curve at least 0.9, where 1 is the maximum; inactive means score below 0.9.

What was measured:
Conditions in all cases: mRNA level, 48 h; actives raise or lower the signal
[1] = read-out: Fatty Acid-Binding Protein 1 (FABP1), FABP1 (gene 2168); experiment: LTEA_HepaRG_FABP1: Life Technologies and Expression Analysis (LTEA) Assay for Fatty Acid-Binding Protein 1 (FABP1) using HepaRG (AID 2283494)
Method in brief: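 HepaRG, 48 h post-plating switched to serum-free induction medium, then dosed 48 h (duplicate, 8 pts, ≤100 uM, 0.5% DMSO). RNA → Fluidigm TaqMan qRT-PCR, FABP1 normed to ACTB/GAPDH/POLR2A. Bidirectional curve fit vs DMSO.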

[2] = read-out: Cytochrome P450 4A22 (Homo sapiens) (UniProt Q5TCH4); experiment: LTEA_HepaRG_CYP4A22: Life Technologies and Expression Analysis (LTEA) Assay for Cytochrome P450 4A22 (CYP4A22) using HepaRG (AID 2283495)
Method in brief: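 Differentiated HepaRG cells in serum-free induction medium exposed 48 h in duplicate to eight half-log concentrations up to 100 uM in 0.5% DMSO. CYP4A22 mRNA quantified by TaqMan qRT-PCR, normalized to ACTB, GAPDH and POLR2A; bidirectional fit versus DMSO.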

[3] = read-out: Cytochrome P450 7A1 (Homo sapiens) (UniProt P22680); experiment: LTEA_HepaRG_CYP7A1: Life Technologies and Expression Analysis (LTEA) Assay for Cytochrome P450 7A1 (CYP7A1) using HepaRG (AID 2283496)
Method in brief: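 Gene expression endpoint in human HepaRG liver cells treated for 48 h with test chemicals (up to 100 uM, 0.5% DMSO). Values come from bidirectional concentration-response fitting versus DMSO.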

[4] = read-out: Glutathione S-Transferase (GSTA2), GSTA2 (gene 2939); experiment: LTEA_HepaRG_GSTA2: Life Technologies and Expression Analysis (LTEA) Assay for Glutathione S-Transferase (GSTA2) using HepaRG (AID 2283497)
Method in brief: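 HepaRG, 48 h dosing, 8-pt half-log CRC from 100 uM, 0.5% DMSO vehicle, n=2; RNA → Fluidigm TaqMan qRT-PCR; GSTA2 vs ACTB/GAPDH/POLR2A; gain/loss fit vs DMSO.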

[5] = read-out: Glutamate-cysteine ligase catalytic (GCLC), GCLC (gene 2729); experiment: LTEA_HepaRG_GCLC: Life Technologies and Expression Analysis (LTEA) Assay for Glutamate-cysteine ligase catalytic (GCLC) using HepaRG (AID 2283498)
Method in brief: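 Read-out is GCLC transcript level by Fluidigm-based TaqMan qRT-PCR, normalized to three housekeeping genes and fitted in both directions relative to 0.5% DMSO. Human HepaRG cells received chemicals for 48 h, up to 100 uM.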

[6] = read-out: growth arrest and DNA damage 45 (GADD45G), GADD45G (gene 10912); experiment: LTEA_HepaRG_GADD45G: Life Technologies and Expression Analysis (LTEA) Assay for growth arrest and DNA damage 45 (GADD45G) using HepaRG (AID 2283499)
Method in brief: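 Differentiated human HepaRG cells, 48 h post-plating, exposed 48 h in serum-free induction medium to 8 half-log concentrations (top 100 uM, 0.5% DMSO) in duplicate. GADD45G mRNA measured by Fluidigm TaqMan qRT-PCR, normalized to ACTB, GAPDH, POLR2A; bidirectional fit versus DMSO.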

[7] = read-out: Glutamate-cysteine ligase regulatory (GCLM), GCLM (gene 2730); experiment: LTEA_HepaRG_GCLM: Life Technologies and Expression Analysis (LTEA) Assay for Glutamate-cysteine ligase regulatory (GCLM) using HepaRG (AID 2283500)
Method in brief: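 Human liver HepaRG cultures receive test chemicals for 48 hours at up to 100 uM in 0.5% DMSO. GCLM expression is measured by qRT-PCR and analysed for increases or decreases against vehicle.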

[8] = read-out: Glutathione S-transferase M3 (GSTM3), GSTM3 (gene 2947); experiment: LTEA_HepaRG_GSTM3: Life Technologies and Expression Analysis (LTEA) Assay for Glutathione S-transferase M3 (GSTM3) using HepaRG (AID 2283501)
Method in brief: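 Differentiated human HepaRG cells were exposed in duplicate for 48 h in serum-free induction medium, 8 points from 100 uM top in half-log steps, 0.5% DMSO. GSTM3 mRNA was measured by TaqMan qRT-PCR, normalized to ACTB, GAPDH and POLR2A; bidirectional fit versus DMSO.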

[9] = read-out: Heat shock 70 kDa protein 1 (HSPA1A), gene 3303; experiment: LTEA_HepaRG_HSPA1A: Life Technologies and Expression Analysis (LTEA) Assay for Heat shock 70 kDa protein 1 (HSPA1A) using HepaRG (AID 2283502)
Method in brief: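 HSPA1A induction in human HepaRG liver cells is measured after 48 h of chemical treatment (100 uM maximum, 0.5% DMSO vehicle). Expression comes from qRT-PCR normalized to endogenous controls.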

[10] = read-out: 3-Hydroxy-3-Methylglutaryl-CoA Synthase 2 (HMGCS2), HMGCS2 (gene 3158); experiment: LTEA_HepaRG_HMGCS2: Life Technologies and Expression Analysis (LTEA) Assay for 3-Hydroxy-3-Methylglutaryl-CoA Synthase 2 (HMGCS2) using HepaRG (AID 2283504)
Method in brief: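 Human HepaRG cells in serum-free induction medium were exposed in duplicate for 48 h to 8-point half-log series from 100 uM top in 0.5% DMSO. HMGCS2 mRNA measured by TaqMan qRT-PCR, normalised to ACTB, GAPDH, POLR2A; bidirectional fit versus DMSO.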

HGF (gene 3082) = experiment: LTEA_HepaRG_HGF: Life Technologies and Expression Analysis (LTEA) Assay for Hepatocyte Growth Facto (HGF) using HepaRG (AID 2283505)
Method in brief: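 Differentiated HepaRG cells in serum-free induction medium exposed 48 h in duplicate, 8 half-log concentrations from 100 uM in 0.5% DMSO. HGF mRNA by qRT-PCR, normalised to ACTB, GAPDH, POLR2A; bidirectional fitting.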

[11] = read-out: Insulin Like Growth Factor 1 (IGF1), IGF1 (gene 3479); experiment: LTEA_HepaRG_IGF1: Life Technologies and Expression Analysis (LTEA) Assay for Insulin Like Growth Factor 1 (IGF1) using HepaRG (AID 2283506)
Method in brief: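 Using human HepaRG liver cells, IGF1 transcript induction or suppression is measured 48 h after dosing across eight concentrations capped at 100 uM. Values derive from bidirectional concentration-response fitting with DMSO as baseline.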

[12] = read-out: Intercellular Adhesion Molecule 1 (ICAM1), ICAM1 (gene 3383); experiment: LTEA_HepaRG_ICAM1: Life Technologies and Expression Analysis (LTEA) Assay for Intercellular Adhesion Molecule 1 (ICAM1) using HepaRG (AID 2283507)
Method in brief: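 Differentiated human HepaRG cells in serum-free induction medium exposed 48 h in duplicate to 8 half-log concentrations (top 100 uM, 0.5% DMSO). ICAM1 mRNA quantified by TaqMan qRT-PCR, normalized to ACTB, GAPDH and POLR2A; bidirectional fitting versus DMSO.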

[13] = read-out: Insulin-like growth factor-binding protein 1 (IGFBP1), IGFBP1 (gene 3484); experiment: LTEA_HepaRG_IGFBP1: Life Technologies and Expression Analysis (LTEA) Assay for Insulin-like growth factor-binding protein 1 (IGFBP1) using HepaRG (AID 2283508)
Method in brief: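 HepaRG cells, plated 48 h then switched to serum-free induction medium, exposed in duplicate for 48 h to 8-point half-log series from 100 uM in 0.5% DMSO. mRNA measured by qRT-PCR, normalized to ACTB/GAPDH/POLR2A; bidirectional fit versus DMSO.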

[14] = read-out: Interleukin 6 (IL6), IL6 (gene 3569); experiment: LTEA_HepaRG_IL6: Life Technologies and Expression Analysis (LTEA) Assay for Interleukin 6 (IL6) using HepaRG (AID 2283509)
Method in brief: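 HepaRG, ~100,000 cells/well, 48 h pre-culture; serum-free induction medium; cmpd 8-pt half-log from 100 uM, 0.5% DMSO, duplicate, 48 h. Lysis in RLT, TaqMan qRT-PCR; gain or loss vs DMSO.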

[15] = read-out: Interleukin 6 Receptor (IL6R), IL6R (gene 3570); experiment: LTEA_HepaRG_IL6R: Life Technologies and Expression Analysis (LTEA) Assay for Interleukin 6 Receptor (IL6R) using HepaRG (AID 2283510);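 on AC50: TaqMan qRT-PCR signal normalized to ACTB GAPDH and POLR2A housekeeping genes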
Method in brief: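 Concentration-response in human liver HepaRG cells: eight concentrations from 100 uM downward by half-logs, 48 h exposure, 0.5% DMSO vehicle. IL6R mRNA change measured by qRT-PCR and fitted in both directions relative to vehicle.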

[16] = read-out: Potassium channel subfamily K member 1 (KCNK1), KCNK1 (gene 3775); experiment: LTEA_HepaRG_KCNK1: Life Technologies and Expression Analysis (LTEA) Assay for Potassium channel subfamily K member 1 (KCNK1) using HepaRG (AID 2283511)
Method in brief: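 Gain or loss of KCNK1 mRNA is the read-out, quantified by qRT-PCR against three housekeeping genes after 48 h chemical treatment of human HepaRG liver cells. Concentrations ran from 100 uM downward in half-log steps, vehicle 0.5% DMSO.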

[17] = read-out: Keratin 19 (KRT19), KRT19 (gene 3880); experiment: LTEA_HepaRG_KRT19: Life Technologies and Expression Analysis (LTEA) Assay for Keratin 19 (KRT19) using HepaRG (AID 2283512)
Method in brief: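 Differentiated HepaRG cells in serum-free induction medium, exposed 48 h in duplicate to 8 half-log concentrations up to 100 uM in 0.5% DMSO. KRT19 mRNA by qRT-PCR, normalized to ACTB, GAPDH, POLR2A; bidirectional fit vs DMSO.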

[18] = read-out: JUN Transcription Factor, JUN (gene 3725); experiment: LTEA_HepaRG_JUN: Life Technologies and Expression Analysis (LTEA) Assay for JUN Transcription Factor using HepaRG (AID 2283513)
Method in brief: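 Human HepaRG liver cells receive test chemicals in 0.5% DMSO for 48 h across an eight-point range topping at 100 uM. Expression changes in JUN are scored in both directions against the DMSO vehicle.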

[19] = read-out: Hypoxia-inducible factor 1-alpha (Homo sapiens) (UniProt Q16665); experiment: LTEA_HepaRG_HIF1A: Life Technologies and Expression Analysis (LTEA) Assay for Hypoxia-inducible factor 1 (HIF1A) Trancription factor using HepaRG (AID 2283503)
Method in brief: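 HepaRG, 48 h exposure, 8-pt half-log series from 100 uM, 0.5% DMSO vehicle, duplicates. Readout: HIF1A transcript by qRT-PCR (Fluidigm array), housekeeping-normalised. Bidirectional curve fit vs DMSO baseline.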

Measured: AC50

Chain of Hypoxia-inducible factor 1-alpha (Homo sapiens) (Q16665 whole entry, looked up): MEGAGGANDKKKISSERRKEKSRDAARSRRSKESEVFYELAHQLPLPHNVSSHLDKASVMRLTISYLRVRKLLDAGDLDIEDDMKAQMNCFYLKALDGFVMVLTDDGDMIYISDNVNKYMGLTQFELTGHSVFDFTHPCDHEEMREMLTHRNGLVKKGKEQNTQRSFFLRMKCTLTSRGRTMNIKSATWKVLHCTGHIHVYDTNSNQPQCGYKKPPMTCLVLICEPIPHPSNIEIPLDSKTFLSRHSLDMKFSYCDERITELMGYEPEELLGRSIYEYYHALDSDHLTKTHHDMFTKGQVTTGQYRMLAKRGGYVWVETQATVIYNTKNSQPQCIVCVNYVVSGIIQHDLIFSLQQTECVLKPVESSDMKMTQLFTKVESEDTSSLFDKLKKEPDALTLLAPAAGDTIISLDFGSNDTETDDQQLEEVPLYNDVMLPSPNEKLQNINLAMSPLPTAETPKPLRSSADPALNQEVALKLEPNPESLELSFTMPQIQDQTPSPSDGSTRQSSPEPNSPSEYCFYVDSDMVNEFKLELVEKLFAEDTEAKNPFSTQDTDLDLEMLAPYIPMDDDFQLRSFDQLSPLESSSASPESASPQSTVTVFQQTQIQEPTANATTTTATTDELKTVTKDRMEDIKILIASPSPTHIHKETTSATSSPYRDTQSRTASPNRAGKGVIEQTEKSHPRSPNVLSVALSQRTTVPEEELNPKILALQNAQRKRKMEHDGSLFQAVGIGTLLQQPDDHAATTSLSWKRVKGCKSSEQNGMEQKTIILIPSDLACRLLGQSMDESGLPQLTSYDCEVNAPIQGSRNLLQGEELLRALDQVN

COP(=S)(OC)Oc1nc(Cl)c(Cl)cc1Cl
inactive: [1] | [2] | [3] | [4] | [5] | [6] | [7] | [8] | [9] | [10] | HGF (gene 3082) | [11] | [12] | [13] | [14] | [15] | [16] | [17] | [18]

CC1=C(C(=O)Nc2ccccc2)SCCO1
active: [1] 50 µM | [3] 35.7 µM | [6] 61.8 µM | [10] 71.8 µM | [15] 50 µM | [17] 41.7 µM
inactive: [2] | [4] | [5] | [7] | [8] | [9] | [19] | HGF (gene 3082) | [11] | [12] | [13] | [14] | [16] | [18]

COC(=O)c1ccccc1C(=O)OC
inactive: [1] | [2] | [3] | [4] | [5] | [6] | [7] | [8] | [9] | [10] | HGF (gene 3082) | [11] | [12] | [13] | [14] | [15] | [16] | [17] | [18]

COC(=O)C(C)Oc1ccc(Oc2ccc(Cl)cc2Cl)cc1 (stereo unspecified)
inactive: [1] | [3] | [5] | [6] | [7] | [8] | [9] | HGF (gene 3082) | [11] | [12] | [13] | [14] | [15] | [16] | [18]
active: [2] 12.7 µM | [4] 74.4 µM | [10] 17.5 µM | [17] 77 µM

COc1ccc(C(c2ccc(OC)cc2)C(Cl)(Cl)Cl)cc1
active: [1] 65.4 µM | [2] 71.9 µM | [3] 40.2 µM | [4] 90.3 µM | [5] 76.3 µM | [6] 56.2 µM | [7] 49.8 µM | [9] 29.8 µM | [10] 91.8 µM | [11] 56.5 µM | [13] 72.3 µM | [17] 74.2 µM
inactive: [8] | HGF (gene 3082) | [12] | [14] | [15] | [16] | [18]

C=CC1(C)OC(=O)N(c2cc(Cl)cc(Cl)c2)C1=O (stereo unspecified)
inactive: [1] | [2] | [3] | [4] | [5] | [6] | [7] | [8] | [9] | [19] | [10] | HGF (gene 3082) | [11] | [12] | [13] | [14] | [15] | [16] | [17] | [18]
